According to PubChem BioAssay AID647 (Vanderbilt High Throughput Screening Facility, 2007):
Among all 2,200 compounds or so, about 1,400 (64%) were called active. The set was probably picked from earlier hits. These entries were drawn from the full list. A number with no mark means an inactive call.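 The calls were made as follows: active = luminescence in either replicate above plate mean of wells with a partly effective reference agonist dose plus 3 SD; inactive = the rest.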

Assay: isoproterenol-driven CRE-luciferase response modulation in HEK293 cells, confirmation, counter-screen for D1 allosteric modulator project, cell-based, secondary assay 2, luminescence (AID 647);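 also: isoproterenol raises cAMP through native beta-adrenoceptor Gs so signal bypasses D1; raw luminescence counts from the Envision reader with one value per duplicate well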
Conditions: isoproterenol EC30 counter-screen, at 10 µM, hits give high values

SMILES	luminescence
C/C(Cl)=C\Cn1c(Nc2cccc(C)c2)nc2c1c(=O)n(C)c(=O)n2C	3460 (active)
c1coc(-c2nc3nc4ccccc4n3nc2-c2ccco2)c1	4380 (active)
COc1ccc(S(=O)(=O)Nc2ccc(S(=O)(=O)N3CCCCC3)cc2)cc1OC	3220 (active)
CCCN1Cc2cccc(C(=O)NCc3ccccc3)c2C1=O	3680 (active)
Cc1ccc(S(=O)(=O)c2c(N)n(C)c3nc4ccccc4nc23)cc1	3490 (active)
O=C(c1ccco1)N1CCN=C1SCc1cccc(Cl)c1	3200 (active)
Cc1cc(C(F)(F)F)nn1-c1nc(-c2ccco2)cc(C(F)(F)F)n1	3340 (active)
CC(C)n1c(C(O)c2ccccc2)nc2ccccc21 (stereo unspecified)	2350
FC(F)(F)c1cc(-c2ccco2)nc(N2CCOCC2)n1	4220 (active)
CC1(C)Cc2ccccc2-c2nc(CN3CCOCC3)[nH]c(=O)c21	3540 (active)
COc1ccc(CCNC(=O)CCn2c(=O)oc3ccccc32)cc1OC	3400 (active)
CCOc1ccc(-c2nnn(CC(=O)N3CCN(c4ccc(OC)cc4)CC3)n2)cc1OCC	3110 (active)
CCCSc1nc2c(c(=O)[nH]c(=O)n2C)n1CCc1ccccc1	6090 (active)
Cc1ccc(C2CC(c3cccc(Br)c3)n3nc(N)nc3N2)cc1 (stereo unspecified)	3660 (active)
COc1ccc(Nc2oc(-c3ccccc3Cl)nc2C#N)cc1	3960 (active)
N#Cc1nc(Cc2ccccc2)oc1NCCc1ccccc1	4280 (active)
COc1ccc(CCNC(=O)c2cc3sccc3n2C)cc1OC	3110
O=S(=O)(c1cccs1)N1CCc2ccccc2C1	3530 (active)
CCCc1nc(N)nc2c1C(=O)CC(C)(C)C2	4320 (active)
CCNc1nc(NCC)nc(N(C)n2cnnc2)n1	3650 (active)
O=C(NCc1ccccn1)c1ccc2nc(-c3ccco3)c(-c3ccco3)nc2c1	2550
C#CCNc1nc(C(C)C)nc2c1nnn2Cc1ccccc1F	3140 (active)

SMILES	luminescence
c1ccc2c(NCC3CCCO3)nc(-c3ccncc3)nc2c1 (stereo unspecified)	3220 (active)
Cc1ccc(-c2nn(-c3ccccc3)cc2CN(Cc2ccccc2)C(=O)CCC(=O)O)o1	4080 (active)
CCCCSc1nc2c(c(=O)n1CC)SC(C)C2 (stereo unspecified)	2820
CCCc1nc(-c2ccccc2O)n(-c2ccccc2)n1	3160 (active)
CCCCc1c(O)nc2n(c1=O)CCS2	2460
CCOc1cc(-c2noc(CCC(=O)N3CCOCC3)n2)ccc1OC	2630
CC(=O)Nc1cccc(Oc2cc(C#N)c(C#N)cc2N2CCOCC2)c1	4140 (active)
COc1nc(NCc2ccc(Cl)cc2)nc(OC)n1	2930
COc1ccc(NC(=O)C2CCCN(S(=O)(=O)c3cccc4cccnc34)C2)cc1OC (stereo unspecified)	3940 (active)
C=CCSc1nc2c(c(=O)[nH]1)C(C(C)C)C(C#N)=C(N)O2 (stereo unspecified)	5180 (active)
C=CCn1cnc2scc(-c3ccccc3)c2c1=O	3500 (active)
O=C(C1CCC1)N1CCc2cc(S(=O)(=O)NCc3cccnc3)ccc21	3060
CCc1cc(=O)oc2cc(OCC(=O)N3CCCc4ccccc43)ccc12	4550 (active)
COc1ccc(-c2nnco2)cc1OC	3030 (active)
N#CCCN1CCN(S(=O)(=O)c2ccc(S(=O)(=O)NC3CCCCC3)cc2)CC1	2440
O=C(CSc1nnc2scc(-c3ccc(F)cc3)n12)NCc1ccco1	2580
COc1ncnc2sc3c(c12)CCCC3	2970
CCOc1ccc(Nc2oc(Cc3ccccc3)nc2C#N)cc1	5850 (active)
CCOc1cccc(-n2nnnc2-c2ccc(OC)cc2)c1	4040 (active)
CC(C)c1cc(C(=O)O)on1	2070
CC(=O)OC(C)C[N+](C)(C)C (stereo unspecified)	2500
CC(=O)c1ccc(Oc2cc(C)nc(-n3nc(C)cc3C)n2)cc1	6880 (active)

SMILES	luminescence
c1ccc(COc2nsnc2N2CCOCC2)cc1	4500
CCn1cc(C(=O)NCC2COc3ccccc3O2)c2cc(OC)c(OC)cc2c1=O (stereo unspecified)	2910
COC(=O)C(C)C1Sc2ccccc2NC1=O (stereo unspecified)	3160
N#CCSc1nc2ccccc2c(=O)n1-c1ccccc1	4560 (active)
COc1ccc(Nc2cc(C)nc(-n3nc(C)cc3C)n2)cc1	3540 (active)
CCn1nc(C(=O)OCC(=O)N2c3ccccc3CC2C)c2ccccc2c1=O (stereo unspecified)	2840
COc1cc(-c2nn3c(-c4cccc(C)c4)nnc3s2)cc(OC)c1OC	4430 (active)
CCOc1ccc2[nH]c(=O)c(C(c3nnnn3CCOC)N3CCOCC3)cc2c1 (stereo unspecified)	2250
COC(=O)C1=C(C)NC2=C(C(=O)c3ccccc32)C1c1ccc(-c2ccc(C(=O)O)cc2)o1 (stereo unspecified)	2560
CCCn1c(=O)c2[nH]c(C3CCCC3)nc2n(CCC)c1=O	3630 (active)
CCSc1ncnc2c(C#N)c3n(c12)CCCCC3	6230 (active)
COC(=O)Nc1ncc(CN2C(=O)c3ccccc3C2=O)s1	2570
O/N=C(\c1ccc2c(c1)OCCO2)C1CCCCC1	2880 (active)
Nc1ccc(S(=O)(=O)NC(=O)c2ccccc2)cc1	2950
CCSc1nc(C)nc2c1oc1ccccc12	3530 (active)
O=C(NCc1ccco1)c1cnn2c(C(F)(F)F)cc(-c3ccco3)nc12	3240
CCCn1c(=NC(C)=O)c(C(=O)OCC)cc2c(=O)n3ccccc3nc21	2650
CCn1c(=N)c(S(=O)(=O)c2ccc(F)cc2)cc2c(=O)n3ccccc3nc21	5680 (active)
COc1cc(NC(=O)N2CCOCC2)cc(OC)c1	2540
COc1ccc(CCNc2ncnc3nc[nH]c23)cc1OC	3430 (active)
N#Cc1c(N)sc2c1CCN(C(=O)OCc1ccccc1)C2	5320 (active)
Oc1ccc(-c2csc(Nc3cccnc3)n2)cc1	3250 (active)
